# High-throughput results deposited in PubChem BioAssay by Broad Institute.
# T cruzi growth-1: T. cruzi proliferation inhibition | T. cruzi beta-gal in NIH3T3, GalScreen luminescence, 90 h | inhibition, % at 8.34 µM | 5.9% of 77,000 active;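 active = mean inhibition above about 93%, with at least 55% of replicates each passing it, limit read from the data, passing the limit was not always enough; inconclusive = only one of those two conditions holds; inactive = neither condition holds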
# Pf Dd2 growth: P. falciparum Dd2 growth inhibition; activity change, % at 10 µM; SYBR Green, 72 h; hits give low values; AID 1159554; 2.3% of 94,000 active; in the data active = activity change below about -80%; inconclusive = no clear call, values can overlap the other calls
# C diff growth: inhibitors of Clostridium difficile growth. AID 1259249. Clostridium difficile clinical isolate growth, OD600, 24 h; hits give low values. 0.25% of 86,000 active. growth activity, negative = inhibition, % at 16 µg/mL (by protocol);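 active = mean growth activity at or below -80% and every replicate also at or below -80%; inconclusive = mean at or below -80% but some replicate above -80%; inactive = mean growth activity above -80%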;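 also: 0% = DMSO wells and -100% = levofloxacin 16 µg/mL wells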
# T cruzi growth-2: Trypanosoma cruzi proliferation inhibition; shares compounds with T cruzi growth-1; T. cruzi beta-gal in NIH3T3, GalScreen luminescence, 90 h; inhibition, % at 8.35 µM; 72% of 5,600 active; AID 651739;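 active = mean replicate inhibition above about 95% and at least 55% of replicates individually reaching it, limit read from the data; inconclusive = only one of the two criteria is met; inactive = neither criterion is met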
# T cruzi growth-3: blocks T. cruzi growth in NIH3T3 host cells | shares compounds with T cruzi growth-1 | T. cruzi beta-gal in NIH3T3, GalScreen luminescence, 90 h | inhibition, % at 2.09 µM | 21% of 5,600 active | AID 651740;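 active = mean inhibition above about 95%, with at least 55% of replicates also reaching it, limit read from the data; inconclusive = meets just one of the two conditions; inactive = meets neither condition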;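 also: plate controls were neutral control median for no effect and positive control median for full effect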
# 3T3 cytotox: cytotoxicity in mouse NIH/3T3 fibroblasts; shares compounds with T cruzi growth-1; NIH/3T3 viability, CellTiter-Glo ATP luminescence, 90 h; cytotoxicity (signal decrease), % at 8.35 µM; 14% of 5,600 active; AID 651742;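 active = mean signal decrease across replicates above about 35% based on untreated-well scatter, with enough replicates individually passing, limit read from the data; inconclusive = no rule stated though some were filed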;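 also: 0% = median of neutral control wells and 100% = median of positive control wells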
# NIH3T3 tox 2: NIH/3T3 (mouse) viability loss; shares compounds with T cruzi growth-1; NIH/3T3 viability, CellTiter-Glo ATP luminescence, 90 h; inhibition, % at 24.9 µM; 56% of 5,600 active; AID 651744;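 active = mean loss of cell viability signal at or above a set limit, and enough replicates individually reaching it; inconclusive = meets only the mean limit or only the replicate share; inactive = meets neither condition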;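 also: 0% = median of neutral control wells and 100% = median of positive control wells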
# Starred values were filed as active, the others as inactive; ? = inconclusive; · = not tested or not shown; ! = not confirmed by another sample. Most compounds without a hit are left out; they make up all but 6.7% or so of the library.
SMILES,T cruzi growth-1,Pf Dd2 growth,C diff growth,others
COc1cccc(-c2ccc([C@@H]3[C@@H](CO)N4CCCCN(C(=O)c5ccc6c(c5)OCO6)C[C@H]34)cc2)c1,92,5,-7,
O=C(C[C@@H]1CC[C@@H]2[C@H](COC[C@@H](O)CN2C(=O)Nc2ccc(C(F)(F)F)cc2)O1)NC1Cc2ccccc2C1,112*,-26,-100*!,T cruzi growth-2=96*;T cruzi growth-3=94;3T3 cytotox=21;NIH3T3 tox 2=105*
CN1c2ccc(-c3ccccc3F)cc2[C@H]2[C@H](CCN2C(=O)Nc2ccc(F)cc2)[C@H]1CO,?,5,75,T cruzi growth-2=111*;T cruzi growth-3=94;3T3 cytotox=-15;NIH3T3 tox 2=45*
C[C@H](CO)N1C[C@H](C)[C@@H](CN(C)Cc2ccc(Cl)c(Cl)c2)Oc2ccc(NC(=O)Cc3cn(C)c4ccccc34)cc2CC1=O,64,-69,2,
COc1ccc(S(=O)(=O)N(C)C[C@H]2OCCCC[C@H](C)Oc3ccc(NS(=O)(=O)c4ccc(Cl)cc4)cc3C(=O)N([C@@H](C)CO)C[C@@H]2C)cc1,·,-52,-4,
C[C@H]1CN([C@@H](C)CO)C(=O)c2c(c3ccccc3n2C)-c2ccccc2CO[C@@H]1CN(C)Cc1ccccc1,·,-77,2,
CC(=O)N(C)C[C@H]1Oc2cc(C#Cc3ccccn3)ccc2S(=O)(=O)N([C@@H](C)CO)C[C@@H]1C,53,9,1,
C[C@@H]1CN([C@H](C)CO)S(=O)(=O)c2ccc(C#Cc3ccccc3F)cc2O[C@H]1CN(C)C(=O)c1ccc2c(c1)OCO2,125*,-81*!,-4,T cruzi growth-2=100*;T cruzi growth-3=106*;3T3 cytotox=30;NIH3T3 tox 2=91*
C[C@@H]1CCCCO[C@@H](CN(C)S(=O)(=O)c2ccc(Cl)cc2)[C@@H](C)CN([C@@H](C)CO)C(=O)c2cc(NS(=O)(=O)c3ccccc3)ccc2O1,·,-70,1,
COCC(=O)N1CCCCN2[C@H](CO)[C@@H](c3ccc(C#Cc4ccccc4)cc3)[C@H]2C1,36,53,-9,
C[C@@H](O)C#Cc1ccc2c(c1)O[C@H](CN(C)CC1CC1)[C@@H](C)CN([C@@H](C)CO)S2(=O)=O,26,-53,-9,
Cc1ccc(S(=O)(=O)Nc2ccc3c(c2)C(=O)N([C@H](C)CO)C[C@@H](C)[C@@H](CN(C)S(=O)(=O)c2ccc(C)cc2)OCCCC[C@H](C)O3)cc1,103*,-84*,·,T cruzi growth-2=112*;T cruzi growth-3=?;3T3 cytotox=-39;NIH3T3 tox 2=-3
CC(C)(C)[S@](=O)N1Cc2cc(C(=O)NCc3ccncc3)nc(-c3cccc(-c4cccc(C#N)c4)c3)c2[C@@H]1CCO,72,-66,·,
COc1ccc(NC(=O)Nc2ccc3c(c2)C(=O)N([C@@H](C)CO)C[C@@H](C)[C@H](CN(C)C(=O)C2CCCCC2)OCCCC[C@@H](C)O3)cc1,?,-25,-6,T cruzi growth-2=?;T cruzi growth-3=16;3T3 cytotox=-4;NIH3T3 tox 2=-2
CNC[C@@H]1OCCCC[C@@H](C)Oc2ccc(NC(=O)Cc3ccccc3)cc2C(=O)N([C@@H](C)CO)C[C@H]1C,-23,40,-1,
O=C(C1CC1)N1CC[C@@H]2[C@H]1c1cc(C#Cc3ccc(F)cc3)ccc1N[C@@H]2CO,64,-61,-20,
O=C(c1ccc2c(c1)OCO2)N1CCCCN2[C@H](CO)[C@H](c3ccc(-c4ccccc4)cc3)[C@H]2C1,61,-5,-2,
O=C(CCN1CCCCC1)NCC[C@@H]1CC[C@@H](NC(=O)Cc2cccnc2)[C@@H](CO)O1,-56,25,·,
COc1ccc(S(=O)(=O)N(C)C[C@H]2OCCCC[C@H](C)Oc3ccc(NS(=O)(=O)c4ccc(F)cc4)cc3C(=O)N([C@H](C)CO)C[C@@H]2C)cc1,26,-33,-1,
O=C(c1ccc(F)cc1)N1CC[C@@H]2[C@H]1c1cc(-c3ccccc3F)ccc1N[C@@H]2CO,100*,-76,3,T cruzi growth-2=95*;T cruzi growth-3=70;3T3 cytotox=10;NIH3T3 tox 2=103*
COc1cccc(CNC(=O)C[C@@H]2CC[C@H](NC(=O)C3CCC3)[C@@H](CO)O2)c1,-2,6,-3,
CCCC(=O)Nc1ccc2c(c1)C(=O)N(C)C[C@H](OC)[C@H](C)CN(CCC(F)(F)F)[C@@H](C)CO2,-20,-26,3,
C/C=C/c1ccc([C@@H]2[C@@H](CO)N(c3nc(CC)cs3)[C@@H]2CNC(C)C)cc1,92,-78,4,
C[C@H]1CN([C@@H](C)CO)C(=O)Cc2cc(NS(C)(=O)=O)ccc2O[C@@H]1CN(C)Cc1ccc(Cl)c(Cl)c1,70,-32,5,
C[C@H]1CN([C@@H](C)CO)C(=O)c2cc(NC(=O)CCCCCC(=O)Nc3ccccc3N)ccc2O[C@@H]1CN(C)S(=O)(=O)c1ccc(F)cc1,·,-38,-1,
SMILES,T cruzi growth-1,Pf Dd2 growth,C diff growth,others
CCS(=O)(=O)NCC[C@@H]1CC[C@H](NS(=O)(=O)c2cccc(Cl)c2)[C@H](CO)O1,19,-7,·,
COc1ccc2c3c(n(C)c2c1)[C@H](CO)NCC31CN(CC2CCOCC2)C1,·,4,-1,
CCCNC(=O)N1C[C@H](C)[C@H](OC)CN(C)C(=O)c2ccc(NS(C)(=O)=O)cc2OC[C@H]1C,4,4,·,
COc1ccc(-c2ccc([C@@H]3[C@@H](C#N)N(C(=O)NC4CCCCC4)[C@H]3CO)cc2)cc1,93,-55,-5,
COCC(=O)N(C)C[C@@H]1Oc2cc(C#Cc3ccccc3)ccc2S(=O)(=O)N([C@H](C)CO)C[C@H]1C,71,-77,-12,
O=S(=O)(Cc1ccccc1)N1CCCCN2[C@H](CO)[C@H](c3ccc(-c4ccc(F)cc4)cc3)[C@@H]2C1,100*,10,36,T cruzi growth-2=99*;T cruzi growth-3=75;3T3 cytotox=27;NIH3T3 tox 2=105*
O=C(C[C@@H]1CC[C@@H]2[C@H](COC[C@@H](O)CN2C(=O)Nc2ccc(Cl)c(Cl)c2)O1)NCc1ccc(Cl)c(Cl)c1,109*,-16,·,T cruzi growth-2=91;T cruzi growth-3=97*;3T3 cytotox=3;NIH3T3 tox 2=90*
COc1cc(CN2CC3(CCN(C)CC3)c3c([nH]c4cc(OC)ccc34)[C@@H]2CO)cc(OC)c1,·,17,·,
C[C@H]1CN([C@@H](C)CO)S(=O)(=O)c2ccc(C#CC3(O)CCCC3)cc2O[C@H]1CN(C)C(=O)c1cccnc1,41,-43,0,
C[C@@H]1CN([C@@H](C)CO)C(=O)c2cc(NC(=O)Nc3ccc(C(F)(F)F)cc3)ccc2O[C@@H](C)CCCCO[C@H]1CN(C)C(=O)C1CCCCC1,119*,-68,1,T cruzi growth-2=108*;T cruzi growth-3=111*;3T3 cytotox=3;NIH3T3 tox 2=7
C[C@@H]1CN([C@@H](C)CO)C(=O)c2cc(NC(=O)C3CCCCC3)ccc2O[C@@H](C)CCCCO[C@H]1CN(C)C(=O)Nc1cccc2ccccc12,70,-78,-4,
C[C@H]1CN([C@@H](C)CO)C(=O)CCCn2cc(nn2)CO[C@@H]1CN(C)C(=O)Cc1ccccc1,131*!,9,1,T cruzi growth-2=17;T cruzi growth-3=34;3T3 cytotox=10;NIH3T3 tox 2=3
Cc1ccccc1-c1ccc2c(c1)O[C@@H](CN(C)C(=O)C1CC1)[C@H](C)CN([C@H](C)CO)S2(=O)=O,·,-18,4,
